Experimental data from PubChem BioAssay (Tox21).
Inconclusive results are not listed. The source made the active and inactive calls. Unless noted, calls follow the shape of the dose curve; as a rule, active = well fitted curve in the direction sought with a large enough effect in the repeat runs; inconclusive = weak or mixed curves; inactive = no such curve, though single readings can be large; an effect the other way counts as inactive or inconclusive.

Columns and labels:
[1] = qHTS assay to identify small molecule agonists of the sonic hedgehog signaling (Shh) pathway (AID 1259368; calls by dose curve;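 also: NIH/3T3-derived 3T3Gli1-Luc cells carrying a stable Gli1-driven firefly luciferase reporter; series mostly up to about 92 µM; nearly all actives have a fitted effect of over 15% in size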)
In short: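 Hedgehog pathway agonism scored by increased firefly luciferase luminescence in 3T3Gli1-Luc cells treated 24 hr at 37 C; detection used a 30 min room-temperature reagent incubation.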

[2] = qHTS assay to identify small molecule antagonists of the sonic hedgehog signaling (Shh) pathway (AID 1259369; calls by dose curve; also: nearly all actives have a fitted effect of over 45% in size)
In short: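 NIH/3T3 stable Gli1-Luc clone, 2,000 cells/well, 4hr settle; cpd + conditioned medium 24hr; Luc reagent 30min RT; luminescence.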

[3] = target: Estrogen receptor beta (Homo sapiens) (UniProt Q92731); assay: qHTS assay to identify small molecule agonists of the estrogen receptor beta (ER-beta) signaling pathway (AID 1259377; active = well fitted activation curve with a large enough effect in the signal ratio in the repeat runs, not every such curve was filed as active; the % refers to the signal ratio)
In short: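 Read-out: beta-lactamase FRET fluorescence. Cell line: ER-beta-UAS-bla HEK293T in 2% charcoal-stripped FBS. Exposure: 16 hr at 37C. Substrate step: 2 h at room temperature.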

[4] = target: Estrogen receptor beta (Homo sapiens) (UniProt Q92731); assay: qHTS assay to identify small molecule antagonists of the estrogen receptor beta (ER-beta) signaling pathway (AID 1259378; active = well fitted inhibition curve with a large enough effect in the signal ratio in the repeat runs, not every such curve was filed as active; the % refers to the signal ratio)
In short: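 Antagonist mode: compounds added to beta-lactamase reporter HEK293T ER-beta-UAS cells stimulated with E2 (1nM final), 16 hr at 37C. LiveBLAzer B/G FRET substrate, 2 hours room temperature, fluorescence read-out.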

[5] = qHTS assay to identify small molecule agonists of the androgen receptor (AR) signaling pathway in the presence of an antagonist - cell viability counter screen (AID 1259379);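 also: MDA-kb2 human breast cancer cells carrying an MMTV luciferase reporter; series mostly up to about 92 µM; nearly all actives have a fitted effect of over 25% in size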
In short: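 MDA-kb2 viability measured by CellTiter-Fluor fluorescence in the same wells as the luciferase signal; nilutamide 3.0uM final; 15-point compound titration; 16 hr at 37C.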

[6] = qHTS assay to identify small molecule agonists of the estrogen receptor beta (ER-beta) signaling pathway - cell viability counter screen (AID 1259380); also: nearly all actives have a fitted effect of over 30% in size
In short: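 Measured: luminescence from CellTiter-Glo after 30 min at room temperature, added to wells already read for the LiveBLAzer FRET reporter (2 hr substrate); ER-beta-UAS-bla HEK293T cells had 16 hr compound treatment at 37C, 5% CO2.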

[7] = qHTS assay to identify small molecule antagonists of the estrogen receptor beta (ER-beta) signaling pathway - cell viability counter screen (AID 1259382);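 also: HEK293T cells carrying ER-beta-UAS-bla reporter stimulated with estradiol; series mostly up to about 92 µM; nearly all actives have a fitted effect of over 55% in size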
In short: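 Readout: luminescence, CellTiter-Glo, same wells as bla assay. System: ER-beta-UAS-bla GripTite HEK293T, 2% charcoal-stripped FBS. Exposure: compounds plus 1nM 17-beta-estradiol, 16 hr, 37C.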

[8] = target: Estrogen receptor (Homo sapiens) (UniProt P03372); assay: qHTS assay to identify small molecule agonists of the estrogen receptor alpha (ER-alpha) signaling pathway in the presence of an antagonist (AID 1259383; calls by dose curve; also: top concentration of the series differs between compounds; nearly all actives have a fitted effect of over 15% in size)
In short: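 Quantitative HTS confirmation: compounds titrated at 15 concentrations onto estrogen-deprived VM7Luc4E2 cells carrying a four-ERE luciferase construct, with ICI-182,780 present at 10.0nM final. Signal is luminescence after 22hr exposure.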

[9] = qHTS assay to identify small molecule agonists or antagonists of the thyroid stimulating hormone receptor (TSHR) signaling pathway - wild type cell line counter screen (AID 1259384; calls by dose curve)
In short: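 Counter screen in untransfected Hek293: compounds (15-point titration, triplicate) plus phosphodiesterase inhibitor Ro20-1724 added after 18 h plating; 30 min RT. Intracellular cAMP via competitive d2/cryptate immunoassay, 1 h incubation.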

[10] = target: Thyrotropin receptor (Homo sapiens) (UniProt P16473); assay: qHTS assay to identify small molecule antagonists of the thyroid stimulating hormone receptor (TSHR) signaling pathway (AID 1259385; calls by dose curve; also: nearly all actives have a fitted effect of over 20% in size)
In short: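 Antagonist mode: compound-treated TSHR-expressing HEK293 cells were stimulated with 1.5 ng/mL TSH (final) in presence of Ro20-1724 for 30 min at RT. HTRF cAMP detection after 1 h; each compound tested at 15 concentrations, triplicate.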

[11] = qHTS assay to identify small molecule agonists of the estrogen receptor alpha (ER-alpha) signaling pathway in the presence of an antagonist - cell viability counter screen (AID 1259386);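 also: series mostly up to about 92 µM; cells exposed to compounds for 22 h at 37 °C before the viability read; nearly all actives have a fitted effect of over 30% in size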
In short: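 The test measures whether compounds kill ER-alpha reporter cells (VM7Luc4E2) under antagonist co-treatment (ICI-182,780, 10.0nM). Fluorescence from CellTiter-Fluor is read after a 22hr exposure.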

[12] = target: Progesterone receptor (Homo sapiens) (UniProt P06401); assay: qHTS assay to identify small molecule agonists of the progesterone receptor (PR) signaling pathway (AID 1346784; calls by dose curve; also: nearly all actives have a fitted effect of over 30% in size)
In short: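 Compounds were tested for PR agonism in HEK 293T cells bearing a beta-lactamase gene under UAS control. Treatment lasted 16 hr at 37C; signal came from fluorescence of a FRET substrate.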

[13] = target: Progesterone receptor (Homo sapiens) (UniProt P06401); assay: qHTS assay to identify small molecule antagonists of the progesterone receptor (PR) signaling pathway (AID 1346795; active = well fitted inhibition curve with a large enough effect in the signal ratio in the repeat runs, not every such curve was filed as active; the % refers to the signal ratio)
In short: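 In HEK293T cells bearing the PR-UAS-bla reporter, compound effects on promegestone-driven (1 nM) beta-lactamase expression are assessed after 16 hr using a fluorescent FRET substrate incubated 2 hr at room temperature.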

[14] = qHTS assay to identify small molecule antagonists of the progesterone receptor (PR) signaling pathway - cell viability counter screen (AID 1346798); also: series mostly up to about 92 µM; nearly all actives have a fitted effect of over 50% in size
In short: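 Following a 4 hr attachment, PR-UAS-bla HEK293T cells in charcoal-stripped FBS medium were exposed to compounds with R5020 for 16 hr; CellTiter-Glo was added and luminescence read after 30 min at room temperature.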

[15] = qHTS assay to identify small molecule agonists of the progesterone receptor (PR) signaling pathway - cell viability counter screen (AID 1346799; calls by dose curve; also: nearly all actives have a fitted effect of over 45% in size)
In short: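 Here, 3,000 PR-UAS-bla HEK293T cells per well were treated with compounds for 16 hr after a 6 hr preincubation at 37C and 5% CO2; cell viability is the CellTiter-Glo luminescence signal.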

[16] = qHTS assay to identify small molecule antagonists of the TGF-beta/Smad signaling pathway - cell viability counter screen (AID 1346824); also: nearly all actives have a fitted effect of over 50% in size
In short: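 Cytotoxicity counter-screen run in the same wells as the beta-lactamase Smad reporter read: CellTiter-Glo luminescence after 30 min at room temperature. HEK 293T SBE-bla cells had 5 hr compound exposure at 37 C with TGF-beta1 (0.25 ng/mL stock).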

[17] = qHTS assay to identify small molecule agonists of the TGF-beta/Smad signaling pathway - cell viability counter screen (AID 1346829); also: top concentration of the series differs between compounds; nearly all actives have a fitted effect of over 45% in size
In short: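 Luminescence from CellTiter-Glo, read after a 30 min room-temperature incubation, gives cell viability of SBE-bla HEK 293T cells treated 5 hr with compounds at 37 C.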

[18] = qHTS assay to identify small molecule agonists of the TGF-beta/Smad signaling pathway (AID 1346859; active = well fitted activation curve with a large enough effect in the signal ratio in the repeat runs, not every such curve was filed as active; the % refers to the signal ratio; also: series mostly up to about 77 µM)
In short: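 Each well held 4,000 SBE-bla HEK 293T cells incubated overnight before compound addition; 5 hr later the cleavable FRET substrate went on for 2 hr at room temperature, and fluorescence was read at two emissions.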

[19] = target: Thyrotropin-releasing hormone receptor (Homo sapiens) (UniProt P34981); assay: qHTS assay to identify small molecule antagonists of the thyrotropin-releasing hormone receptor (TRHR) signaling pathway (AID 1346877; active = well fitted inhibition curve with a large enough effect in the repeat runs, not every such curve was filed as active; also: series mostly up to about 51 µM)
In short: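 Overnight-plated (18 h, 37 °C) HEK293 cells expressing TRHR were dye-loaded 2 h, treated with compound, then stimulated with TRH at 1 nM final. Fluorescence intensity was captured every second for 3 min.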

[20] = target: Androgen receptor (Homo sapiens) (UniProt P10275); assay: qHTS assay to identify small molecule agonists of the androgen receptor (AR) signaling pathway in the presence of an antagonist (AID 1259381; calls by dose curve; also: nearly all actives have a fitted effect of over 15% in size)
In short: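 Luminescent ONE-Glo read, 30min at room temperature, follows 16hr compound exposure (15 concentrations) of MDA-kb2 cells at 37C, 0% CO2, with nilutamide added at 3.0uM final.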

Measured: Potency

Chain of Thyrotropin-releasing hormone receptor (Homo sapiens) (P34981 whole entry, looked up): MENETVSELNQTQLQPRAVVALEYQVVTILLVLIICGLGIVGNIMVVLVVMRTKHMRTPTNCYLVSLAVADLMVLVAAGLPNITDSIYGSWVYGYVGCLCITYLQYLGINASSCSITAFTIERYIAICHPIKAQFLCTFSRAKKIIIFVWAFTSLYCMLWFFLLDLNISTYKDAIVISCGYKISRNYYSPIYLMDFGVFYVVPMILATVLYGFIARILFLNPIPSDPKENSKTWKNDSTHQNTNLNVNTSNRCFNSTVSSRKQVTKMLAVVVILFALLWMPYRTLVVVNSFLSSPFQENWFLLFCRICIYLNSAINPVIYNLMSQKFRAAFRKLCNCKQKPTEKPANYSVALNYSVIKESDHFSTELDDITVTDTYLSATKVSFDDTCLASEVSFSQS
Chain of Estrogen receptor beta (Homo sapiens) (Q92731 whole entry, looked up): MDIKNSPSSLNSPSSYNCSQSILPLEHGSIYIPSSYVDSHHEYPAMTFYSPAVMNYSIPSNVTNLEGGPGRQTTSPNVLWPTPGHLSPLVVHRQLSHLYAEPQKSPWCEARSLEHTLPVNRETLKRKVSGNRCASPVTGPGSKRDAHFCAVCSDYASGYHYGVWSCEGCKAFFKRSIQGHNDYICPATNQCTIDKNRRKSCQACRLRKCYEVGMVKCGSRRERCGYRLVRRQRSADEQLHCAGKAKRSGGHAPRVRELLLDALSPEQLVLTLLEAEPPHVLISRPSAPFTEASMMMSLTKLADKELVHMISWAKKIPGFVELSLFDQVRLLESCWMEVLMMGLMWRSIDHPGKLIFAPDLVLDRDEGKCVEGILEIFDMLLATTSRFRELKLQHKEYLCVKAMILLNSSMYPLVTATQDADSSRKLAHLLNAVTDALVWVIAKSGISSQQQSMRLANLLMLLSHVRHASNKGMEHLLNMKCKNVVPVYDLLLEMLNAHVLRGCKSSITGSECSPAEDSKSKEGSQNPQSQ
Chain of Thyrotropin receptor (Homo sapiens) (P16473 whole entry, looked up): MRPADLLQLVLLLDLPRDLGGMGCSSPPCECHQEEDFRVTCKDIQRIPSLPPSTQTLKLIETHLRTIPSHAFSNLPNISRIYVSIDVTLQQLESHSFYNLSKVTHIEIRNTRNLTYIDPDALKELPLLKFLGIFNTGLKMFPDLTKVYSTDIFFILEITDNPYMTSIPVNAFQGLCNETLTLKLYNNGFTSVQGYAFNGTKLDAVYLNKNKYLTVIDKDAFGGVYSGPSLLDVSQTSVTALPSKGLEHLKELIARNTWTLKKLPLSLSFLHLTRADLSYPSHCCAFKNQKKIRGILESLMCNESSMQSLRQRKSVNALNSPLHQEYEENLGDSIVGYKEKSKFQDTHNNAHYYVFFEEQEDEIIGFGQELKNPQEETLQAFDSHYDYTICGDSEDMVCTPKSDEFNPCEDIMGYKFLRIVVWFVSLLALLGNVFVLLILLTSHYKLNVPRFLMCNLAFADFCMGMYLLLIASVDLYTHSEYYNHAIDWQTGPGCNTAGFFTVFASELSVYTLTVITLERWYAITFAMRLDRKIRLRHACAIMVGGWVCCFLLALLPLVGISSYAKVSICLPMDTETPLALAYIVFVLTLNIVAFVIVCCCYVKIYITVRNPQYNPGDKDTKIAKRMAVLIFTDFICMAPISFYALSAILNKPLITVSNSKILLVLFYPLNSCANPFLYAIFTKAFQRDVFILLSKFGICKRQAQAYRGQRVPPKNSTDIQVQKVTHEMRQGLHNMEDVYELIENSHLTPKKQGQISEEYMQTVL
Chain of Estrogen receptor (Homo sapiens) (P03372 whole entry, looked up): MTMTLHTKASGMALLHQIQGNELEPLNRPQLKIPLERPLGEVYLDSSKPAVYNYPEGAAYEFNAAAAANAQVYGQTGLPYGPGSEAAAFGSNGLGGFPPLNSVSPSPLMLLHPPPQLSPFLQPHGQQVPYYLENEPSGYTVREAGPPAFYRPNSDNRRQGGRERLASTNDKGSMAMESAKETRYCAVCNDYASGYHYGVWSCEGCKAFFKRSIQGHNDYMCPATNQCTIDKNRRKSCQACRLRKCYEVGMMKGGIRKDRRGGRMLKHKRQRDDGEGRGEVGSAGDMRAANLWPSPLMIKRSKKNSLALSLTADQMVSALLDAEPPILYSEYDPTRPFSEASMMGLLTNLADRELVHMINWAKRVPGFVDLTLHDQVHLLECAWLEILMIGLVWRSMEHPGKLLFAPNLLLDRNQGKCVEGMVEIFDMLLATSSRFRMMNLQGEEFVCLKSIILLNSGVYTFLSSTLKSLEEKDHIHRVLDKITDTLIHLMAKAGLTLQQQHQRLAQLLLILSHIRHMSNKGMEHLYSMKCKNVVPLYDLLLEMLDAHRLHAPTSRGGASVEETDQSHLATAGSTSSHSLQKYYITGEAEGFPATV
Chain of Progesterone receptor (Homo sapiens) (P06401 whole entry, looked up): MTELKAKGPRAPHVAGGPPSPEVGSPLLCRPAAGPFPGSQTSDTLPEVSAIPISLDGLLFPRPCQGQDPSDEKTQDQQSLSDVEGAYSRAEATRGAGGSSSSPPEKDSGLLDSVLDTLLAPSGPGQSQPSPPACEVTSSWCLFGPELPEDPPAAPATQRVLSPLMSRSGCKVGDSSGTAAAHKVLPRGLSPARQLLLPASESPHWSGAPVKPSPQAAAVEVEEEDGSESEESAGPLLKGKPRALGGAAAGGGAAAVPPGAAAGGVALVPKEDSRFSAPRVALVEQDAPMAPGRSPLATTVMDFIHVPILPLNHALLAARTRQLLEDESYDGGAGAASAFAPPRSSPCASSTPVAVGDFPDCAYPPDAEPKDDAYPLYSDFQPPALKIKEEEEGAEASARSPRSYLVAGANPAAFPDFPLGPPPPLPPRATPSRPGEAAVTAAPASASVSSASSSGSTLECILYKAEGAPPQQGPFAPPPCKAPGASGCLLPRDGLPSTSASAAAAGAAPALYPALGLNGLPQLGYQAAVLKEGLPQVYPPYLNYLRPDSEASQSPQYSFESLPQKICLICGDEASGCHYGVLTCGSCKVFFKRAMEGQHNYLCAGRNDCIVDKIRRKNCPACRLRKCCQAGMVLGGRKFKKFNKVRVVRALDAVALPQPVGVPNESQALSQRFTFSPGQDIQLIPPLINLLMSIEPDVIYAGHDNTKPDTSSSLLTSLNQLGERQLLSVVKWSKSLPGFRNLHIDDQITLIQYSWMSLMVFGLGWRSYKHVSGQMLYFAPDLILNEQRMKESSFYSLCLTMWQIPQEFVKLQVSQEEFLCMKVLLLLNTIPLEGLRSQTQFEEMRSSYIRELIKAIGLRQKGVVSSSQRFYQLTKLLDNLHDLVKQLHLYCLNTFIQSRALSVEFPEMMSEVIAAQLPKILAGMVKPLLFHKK
Chain of Androgen receptor (Homo sapiens) (P10275 whole entry, looked up): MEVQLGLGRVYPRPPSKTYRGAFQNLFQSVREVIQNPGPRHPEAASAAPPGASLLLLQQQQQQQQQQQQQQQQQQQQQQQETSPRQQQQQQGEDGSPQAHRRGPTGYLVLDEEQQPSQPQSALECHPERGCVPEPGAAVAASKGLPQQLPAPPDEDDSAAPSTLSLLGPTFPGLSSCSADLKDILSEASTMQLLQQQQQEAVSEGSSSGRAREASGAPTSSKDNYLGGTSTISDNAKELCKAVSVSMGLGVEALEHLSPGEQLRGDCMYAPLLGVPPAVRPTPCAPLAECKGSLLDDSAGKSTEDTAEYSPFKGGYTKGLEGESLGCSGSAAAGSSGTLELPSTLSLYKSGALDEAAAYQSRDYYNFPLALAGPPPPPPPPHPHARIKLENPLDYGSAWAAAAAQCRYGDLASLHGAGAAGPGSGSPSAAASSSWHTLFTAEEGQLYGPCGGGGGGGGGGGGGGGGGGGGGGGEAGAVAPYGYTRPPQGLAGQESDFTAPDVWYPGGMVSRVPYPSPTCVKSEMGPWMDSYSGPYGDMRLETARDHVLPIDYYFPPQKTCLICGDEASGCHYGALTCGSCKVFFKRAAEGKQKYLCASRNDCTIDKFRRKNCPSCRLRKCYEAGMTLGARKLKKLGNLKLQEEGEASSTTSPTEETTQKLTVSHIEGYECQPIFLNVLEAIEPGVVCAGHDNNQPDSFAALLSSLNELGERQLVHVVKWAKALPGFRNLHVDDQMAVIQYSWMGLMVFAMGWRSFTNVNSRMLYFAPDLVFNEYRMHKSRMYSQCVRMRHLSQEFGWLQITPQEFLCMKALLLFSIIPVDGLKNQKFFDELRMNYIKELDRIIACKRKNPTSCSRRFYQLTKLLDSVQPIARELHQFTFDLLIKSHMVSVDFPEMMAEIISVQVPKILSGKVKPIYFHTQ

O=C1OC(=O)C2CC=CCC12 (centres undefined)
not listed: [20]
inactive: all other assays above

O=C(OC1C[C@H]2CC[C@@H](C1)[N+]21CCCC1)C(O)(c1ccccc1)c1ccccc1 (some centres undefined)
not listed: [6] | [8]
inactive: all other assays above

CCOC(OCC)OCC
not listed: [9] | [15] | [19] | [20]
inactive: all other assays above

CC(=O)Nc1ccn(C2COC(COC(=O)c3ccccc3)O2)c(=O)n1 (centres undefined)
not listed: [8] | [18] | [20]
inactive: all other assays above

CC1(C)CC(O)CC(C)(C)N1[O]
not listed: [15] | [20]
inactive: all other assays above

Cc1c(Cl)cccc1[N+](=O)[O-]
not listed: [8] | [9] | [10] | [17] | [20]
inactive: all other assays above

CC(CN=Cc1ccccc1O)N=Cc1ccccc1O (centres undefined)
not listed: [8] | [20]
inactive: all other assays above

Cc1cc(N)n(-c2ccccc2)n1
not listed: [15] | [20]
inactive: all other assays above
